PubChem BioAssay (NCI)
This is part of a sample that, as a whole, favours compounds with a hit. Of some 79,000 tested, about 15% had one in any assay. Values without a mark were called inactive. The source made the active and inactive calls. Cut-off read from the data, not from the text of the source: active = growth inhibition above about 70%; inactive = the rest.

Experiment: NCI Yeast Anticancer Drug Screen. Data for the sgs1 strain (AID 173);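 note: 0% = growth of vehicle-only control cultures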
Details: S. cerevisiae sgs1 mutant, active compounds read high
Experimental: Growth inhibition of yeast strains with defined genetic alterations is measured as a screen for potential anti-cancer activity. Selected strains with alterations in DNA damage repair or cell cycle control were exposed to compounds and growth inhibition was measured relative to vehicle treated controls. The strain used in this assay is sgs1

SMILES | growth inhibition (at 1.2 µM) | growth inhibition (at 3.7 µM) | growth inhibition (at 11.0 µM) | growth inhibition (at 33.0 µM) | growth inhibition (at 100.0 µM)
CCOC(=O)c1sc2[n+](c1C)C(=O)/C(=C/c1cc(OC)c(OC)c(OC)c1)S2 | 17% | 23% | 48% | 90% (active) | 95% (active)
c1ccc(C2=NNC3c4ccccc4-c4ccccc4N3C2)cc1 (stereo not given) | -3% | -4% | -5% | 2% | 16%
CNC(=O)OCc1c(COC(=O)NC)c(C)n(-c2ccc(Cl)c(Cl)c2)c1C | 3% | -4% | 1% | 97% (active) | 98% (active)
CC(C)(C(=O)NN)c1ccccc1 | 0% | 13% | 41% | 71% (active) | 94% (active)
O=C(Nn1c(-c2ccccc2)nc2ccccc2c1=O)c1ccc(Cl)cc1 | 23% | 19% | 33% | 78% (active) | 96% (active)
Cc1ccc2c(/C=C/c3ccc(N(C)C)cc3)ccnc2c1C | -26% | -51% | -4% | 82% (active) | 87% (active)
CN(C)c1ccc(/C=C/c2ccnc3ccc4ccccc4c23)cc1 | -3% | 11% | 67% | 77% (active) | 68%
O=C(O)NCC1CCCCC1 (tested in a mixture with another compound) | -4% | 6% | -23% | -5% | 75% (active)
